Assay results reported in ChEMBL document CHEMBL1961873, “Compounds: GSK PKIS; Assays: Nanosyn kinase panel” (2012).
Values joined by “and” are separate entries in the source; they are usually repeats but may differ in a detail not shown here. Equal values may be shown once.

Assays:
[1] = target: Serine/threonine-protein kinase pim-2 (Homo sapiens) (UniProt Q9P1W9); details: at 1 µM;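 also: each value is a mean of the inhibition measurements against the kinase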
[2] = target: Serine/threonine-protein kinase pim-3 (Homo sapiens) (UniProt Q86V86); details: at 0.1 µM
[3] = target: Serine/threonine-protein kinase pim-3 (Homo sapiens) (UniProt Q86V86); details: at 1 µM
[4] = target: T1, MAP kinase-activated protein kinase 5 (Homo sapiens) (UniProt Q8IW41); details: at 0.1 µM
T1 sequence (whole entry): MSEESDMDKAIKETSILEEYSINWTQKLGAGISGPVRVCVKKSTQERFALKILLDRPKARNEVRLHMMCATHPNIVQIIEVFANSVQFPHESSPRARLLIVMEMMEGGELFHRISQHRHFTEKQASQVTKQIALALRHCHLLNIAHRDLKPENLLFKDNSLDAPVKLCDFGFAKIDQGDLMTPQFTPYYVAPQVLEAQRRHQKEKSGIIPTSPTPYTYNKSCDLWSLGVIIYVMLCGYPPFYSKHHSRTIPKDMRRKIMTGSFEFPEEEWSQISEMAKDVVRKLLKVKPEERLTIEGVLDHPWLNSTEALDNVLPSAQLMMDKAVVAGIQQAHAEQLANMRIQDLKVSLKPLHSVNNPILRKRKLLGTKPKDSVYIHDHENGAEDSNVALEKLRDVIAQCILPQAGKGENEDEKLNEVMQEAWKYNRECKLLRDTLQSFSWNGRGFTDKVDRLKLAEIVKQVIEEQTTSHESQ

[5] = target: T1, MAP kinase-activated protein kinase 5 (Homo sapiens); details: at 1 µM
[6] = target: Serine/threonine-protein kinase SIK1 (Homo sapiens) (UniProt P57059); details: at 0.1 µM
[7] = target: Serine/threonine-protein kinase SIK1 (Homo sapiens) (UniProt P57059); details: at 1 µM
[8] = target: Serine/threonine-protein kinase SIK2 (Homo sapiens) (UniProt Q9H0K1); details: at 0.1 µM
[9] = target: Serine/threonine-protein kinase SIK2 (Homo sapiens) (UniProt Q9H0K1); details: at 1 µM
[10] = target: T2, Serine/threonine-protein kinase TBK1 (Homo sapiens) (UniProt Q9UHD2); details: at 0.1 µM
T2 sequence (whole entry): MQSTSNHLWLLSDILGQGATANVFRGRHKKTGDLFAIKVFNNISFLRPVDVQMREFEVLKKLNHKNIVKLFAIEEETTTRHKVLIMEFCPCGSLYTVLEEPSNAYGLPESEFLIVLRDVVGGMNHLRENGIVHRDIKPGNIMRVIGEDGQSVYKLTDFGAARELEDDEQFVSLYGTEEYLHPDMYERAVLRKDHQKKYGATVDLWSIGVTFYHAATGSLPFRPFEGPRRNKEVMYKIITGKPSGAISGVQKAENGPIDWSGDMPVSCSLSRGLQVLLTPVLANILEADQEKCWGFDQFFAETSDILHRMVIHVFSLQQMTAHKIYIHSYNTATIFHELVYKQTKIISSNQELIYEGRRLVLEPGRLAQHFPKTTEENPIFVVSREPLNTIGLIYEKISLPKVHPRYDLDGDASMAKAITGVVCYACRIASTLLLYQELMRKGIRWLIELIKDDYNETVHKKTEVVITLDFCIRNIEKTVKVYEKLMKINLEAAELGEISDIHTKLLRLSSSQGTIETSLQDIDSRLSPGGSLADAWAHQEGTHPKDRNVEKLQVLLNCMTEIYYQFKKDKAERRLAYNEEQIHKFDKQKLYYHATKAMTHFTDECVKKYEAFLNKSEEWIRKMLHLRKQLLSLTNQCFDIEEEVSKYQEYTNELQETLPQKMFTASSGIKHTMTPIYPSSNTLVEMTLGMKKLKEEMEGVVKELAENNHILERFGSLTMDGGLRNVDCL

[11] = target: T2, Serine/threonine-protein kinase TBK1 (Homo sapiens); details: at 1 µM
[12] = target: T3, Testis-specific serine/threonine-protein kinase 1 (Homo sapiens) (UniProt Q9BXA7); details: at 0.1 µM
T3 sequence (whole entry): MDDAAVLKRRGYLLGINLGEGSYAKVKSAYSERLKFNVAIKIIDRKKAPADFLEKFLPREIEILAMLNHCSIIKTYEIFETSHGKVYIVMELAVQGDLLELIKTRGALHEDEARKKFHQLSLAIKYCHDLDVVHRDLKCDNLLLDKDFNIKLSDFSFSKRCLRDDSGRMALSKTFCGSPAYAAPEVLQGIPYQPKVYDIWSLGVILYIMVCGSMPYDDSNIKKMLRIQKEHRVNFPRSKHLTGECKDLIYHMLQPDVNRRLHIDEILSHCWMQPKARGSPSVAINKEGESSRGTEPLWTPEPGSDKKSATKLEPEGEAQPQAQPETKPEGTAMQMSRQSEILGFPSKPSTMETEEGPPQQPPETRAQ

[13] = target: T3, Testis-specific serine/threonine-protein kinase 1 (Homo sapiens); details: at 1 µM
[14] = target: T4, Testis-specific serine/threonine-protein kinase 2 (Homo sapiens) (UniProt Q96PF2); details: at 0.1 µM
T4 sequence (whole entry): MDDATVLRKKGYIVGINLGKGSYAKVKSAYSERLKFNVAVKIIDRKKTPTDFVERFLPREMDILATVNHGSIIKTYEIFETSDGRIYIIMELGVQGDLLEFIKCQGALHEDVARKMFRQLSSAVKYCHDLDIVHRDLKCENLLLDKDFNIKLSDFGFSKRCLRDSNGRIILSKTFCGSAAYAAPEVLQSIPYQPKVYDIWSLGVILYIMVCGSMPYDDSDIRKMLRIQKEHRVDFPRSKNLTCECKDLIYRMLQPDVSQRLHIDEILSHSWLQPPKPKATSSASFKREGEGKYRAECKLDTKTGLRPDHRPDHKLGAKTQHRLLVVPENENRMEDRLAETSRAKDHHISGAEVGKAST

[15] = target: T4, Testis-specific serine/threonine-protein kinase 2 (Homo sapiens); details: at 1 µM
[16] = target: Casein kinase I isoform alpha (Homo sapiens) (UniProt P48729); details: at 0.1 µM
[17] = target: Casein kinase I isoform alpha (Homo sapiens) (UniProt P48729); details: at 1 µM
[18] = target: Casein kinase I isoform gamma-1 (Homo sapiens) (UniProt Q9HCP0); details: at 0.1 µM
[19] = target: Casein kinase I isoform gamma-1 (Homo sapiens) (UniProt Q9HCP0); details: at 1 µM
[20] = target: Casein kinase I isoform gamma-2 (Homo sapiens) (UniProt P78368); details: at 0.1 µM;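 also: values are mean inhibition figures reported as part of the GSK PKIS dataset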
Casein kinase I isoform gamma-2 (Homo sapiens), sequence (P78368 whole entry, looked up, canonical isoform): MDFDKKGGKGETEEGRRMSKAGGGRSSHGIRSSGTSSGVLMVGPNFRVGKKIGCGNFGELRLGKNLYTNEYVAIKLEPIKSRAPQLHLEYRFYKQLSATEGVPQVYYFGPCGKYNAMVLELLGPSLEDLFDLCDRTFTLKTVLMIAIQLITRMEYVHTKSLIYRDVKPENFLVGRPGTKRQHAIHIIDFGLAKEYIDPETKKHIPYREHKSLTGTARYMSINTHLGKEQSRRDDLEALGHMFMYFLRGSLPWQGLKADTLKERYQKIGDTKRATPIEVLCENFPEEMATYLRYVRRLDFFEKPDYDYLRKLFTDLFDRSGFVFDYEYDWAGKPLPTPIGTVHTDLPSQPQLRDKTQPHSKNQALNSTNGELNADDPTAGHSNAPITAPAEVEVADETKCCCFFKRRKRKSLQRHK

Serine/threonine-protein kinase SIK2 (Homo sapiens), sequence (Q9H0K1 whole entry, looked up): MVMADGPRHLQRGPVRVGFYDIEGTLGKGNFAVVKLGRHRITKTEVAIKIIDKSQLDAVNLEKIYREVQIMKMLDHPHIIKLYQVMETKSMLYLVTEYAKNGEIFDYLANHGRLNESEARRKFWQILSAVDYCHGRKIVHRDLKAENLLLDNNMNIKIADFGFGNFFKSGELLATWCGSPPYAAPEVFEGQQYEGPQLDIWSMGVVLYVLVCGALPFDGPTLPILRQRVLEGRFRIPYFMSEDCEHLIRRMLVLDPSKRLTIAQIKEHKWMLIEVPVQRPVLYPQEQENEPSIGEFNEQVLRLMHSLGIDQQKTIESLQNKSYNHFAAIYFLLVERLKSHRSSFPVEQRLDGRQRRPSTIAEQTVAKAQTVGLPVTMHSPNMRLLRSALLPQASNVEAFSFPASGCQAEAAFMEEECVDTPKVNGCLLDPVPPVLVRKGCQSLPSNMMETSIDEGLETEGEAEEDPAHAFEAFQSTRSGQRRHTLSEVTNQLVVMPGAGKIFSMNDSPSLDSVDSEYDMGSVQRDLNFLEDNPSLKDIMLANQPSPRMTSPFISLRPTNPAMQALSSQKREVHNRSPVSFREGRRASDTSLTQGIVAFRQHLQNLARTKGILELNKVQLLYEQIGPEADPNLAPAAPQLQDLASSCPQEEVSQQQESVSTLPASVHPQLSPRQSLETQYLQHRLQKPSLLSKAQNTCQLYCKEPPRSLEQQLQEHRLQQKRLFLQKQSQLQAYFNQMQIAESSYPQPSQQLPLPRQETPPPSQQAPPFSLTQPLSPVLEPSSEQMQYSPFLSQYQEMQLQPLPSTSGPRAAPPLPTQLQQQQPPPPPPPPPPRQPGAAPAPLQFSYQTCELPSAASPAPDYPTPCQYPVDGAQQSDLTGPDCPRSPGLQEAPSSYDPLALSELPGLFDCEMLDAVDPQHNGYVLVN
Serine/threonine-protein kinase SIK1 (Homo sapiens), sequence (P57059 whole entry): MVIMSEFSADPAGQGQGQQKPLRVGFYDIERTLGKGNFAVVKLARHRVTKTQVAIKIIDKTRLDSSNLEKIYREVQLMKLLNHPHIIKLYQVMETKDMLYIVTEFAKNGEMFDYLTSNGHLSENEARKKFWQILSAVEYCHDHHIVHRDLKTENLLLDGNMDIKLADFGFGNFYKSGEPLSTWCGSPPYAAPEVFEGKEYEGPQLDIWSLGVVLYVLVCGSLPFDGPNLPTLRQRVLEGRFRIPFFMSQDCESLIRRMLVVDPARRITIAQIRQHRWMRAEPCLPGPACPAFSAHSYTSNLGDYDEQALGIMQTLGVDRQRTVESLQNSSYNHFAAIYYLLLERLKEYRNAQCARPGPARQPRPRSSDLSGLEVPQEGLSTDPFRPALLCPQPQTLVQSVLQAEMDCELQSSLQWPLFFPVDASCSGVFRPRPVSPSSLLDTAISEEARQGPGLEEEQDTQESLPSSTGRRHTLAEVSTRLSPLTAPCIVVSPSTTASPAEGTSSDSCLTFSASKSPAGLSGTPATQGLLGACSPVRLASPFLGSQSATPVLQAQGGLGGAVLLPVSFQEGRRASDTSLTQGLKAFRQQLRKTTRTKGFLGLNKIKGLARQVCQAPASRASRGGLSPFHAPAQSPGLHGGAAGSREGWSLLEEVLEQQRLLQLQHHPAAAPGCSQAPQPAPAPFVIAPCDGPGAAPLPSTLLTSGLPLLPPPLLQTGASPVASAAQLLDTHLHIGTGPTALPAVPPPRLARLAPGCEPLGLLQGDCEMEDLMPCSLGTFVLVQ
Casein kinase I isoform gamma-1 (Homo sapiens), sequence (Q9HCP0 whole entry, looked up, canonical isoform): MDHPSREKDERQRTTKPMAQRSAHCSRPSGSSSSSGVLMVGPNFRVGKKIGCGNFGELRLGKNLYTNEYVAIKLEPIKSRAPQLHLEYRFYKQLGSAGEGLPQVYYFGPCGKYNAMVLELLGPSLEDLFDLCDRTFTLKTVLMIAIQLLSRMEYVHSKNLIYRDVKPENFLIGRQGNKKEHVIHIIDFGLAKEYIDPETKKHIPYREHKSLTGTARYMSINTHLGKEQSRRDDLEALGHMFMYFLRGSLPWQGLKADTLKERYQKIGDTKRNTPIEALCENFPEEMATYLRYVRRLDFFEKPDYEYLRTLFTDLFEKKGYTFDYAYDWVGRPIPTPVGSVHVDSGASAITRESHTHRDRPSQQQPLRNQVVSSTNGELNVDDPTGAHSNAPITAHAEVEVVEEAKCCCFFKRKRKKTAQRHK
Serine/threonine-protein kinase pim-2 (Homo sapiens), sequence (Q9P1W9 whole entry, looked up): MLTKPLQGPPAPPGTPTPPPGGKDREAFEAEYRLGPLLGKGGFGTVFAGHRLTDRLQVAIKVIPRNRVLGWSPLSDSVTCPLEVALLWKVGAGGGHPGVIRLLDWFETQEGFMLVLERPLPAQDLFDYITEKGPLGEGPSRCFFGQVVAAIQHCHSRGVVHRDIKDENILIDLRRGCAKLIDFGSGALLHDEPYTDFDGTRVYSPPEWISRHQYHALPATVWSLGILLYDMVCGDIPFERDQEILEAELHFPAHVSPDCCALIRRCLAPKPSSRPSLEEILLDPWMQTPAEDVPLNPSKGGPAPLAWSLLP
Casein kinase I isoform alpha (Homo sapiens), sequence (P48729 2-337 limits assumed): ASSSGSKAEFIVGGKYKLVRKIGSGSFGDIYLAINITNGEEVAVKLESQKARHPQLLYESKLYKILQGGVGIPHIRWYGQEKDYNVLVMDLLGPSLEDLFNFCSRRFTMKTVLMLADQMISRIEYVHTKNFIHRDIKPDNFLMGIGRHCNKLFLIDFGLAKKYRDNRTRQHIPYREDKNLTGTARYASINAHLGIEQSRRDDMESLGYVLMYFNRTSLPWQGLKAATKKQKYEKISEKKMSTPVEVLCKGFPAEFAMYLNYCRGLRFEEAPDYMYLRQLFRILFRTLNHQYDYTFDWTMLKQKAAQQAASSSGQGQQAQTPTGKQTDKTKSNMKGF

| SMILES | inhibition [1] | inhibition [2] | inhibition [3] | inhibition [4] | inhibition [5] | inhibition [6] | inhibition [7] | inhibition [8] | inhibition [9] | inhibition [10] | inhibition [11] | inhibition [12] | inhibition [13] | inhibition [14] | inhibition [15] | inhibition [16] | inhibition [17] | inhibition [18] | inhibition [19] | inhibition [20] |
| --- | --- | --- | --- | --- | --- | --- | --- | --- | --- | --- | --- | --- | --- | --- | --- | --- | --- | --- | --- | --- |
| NS(=O)(=O)c1ccc(N/N=C2\C(=O)Nc3ccc(C(=O)NCc4ccncc4)cc32)cc1 | 4.93% | 1.9% | 8.56% | 1.84% | 6.01% | 3.99% | 19.8% | 6.03% | 17.1% | 3.83% | 44% | 5.34% | 20.7% | 2.55% | 2.67% | 1.19% | 2.77% | 2.33% | 4.19% | 1.94% |
| Fc1cccc(COc2ccc(Nc3ncncc3C#Cc3ccccc3)cc2Cl)c1 | 1.48% | -0.8% | 3.6% | 2.08% | 4.3% | 3.74% | 5.31% | 9.03% | 6.72% | 5.15% | 6.39% | 3.55% | 6.94% | 2.49% | 4.25% | 5.09% | 7.86% | 4.27% | 4.53% | 3.09% |
| Nc1ncnc2occ(-c3ccc(NC(=O)Nc4cc(C(F)(F)F)ccc4F)cc3)c12 | 0.09% and 1.14% | 0.34% and 0.04% | -1.35% and 1.44% | -0.03% and -0.81% | -1.65% and -0.72% | 5.31% and -3.84% | 6.74% and 3.25% | 6.29% and -4.61% | 1.48% and -6.22% | 0.47% and 0.44% | 6.12% and 3.01% | 0.74% and -0.54% | -2.13% and 0.25% | 0.34% and -1.88% | -2.39% and -1.51% | -0.66% and -1.83% | 4.18% and -1.62% | 1.37% and -1.43% | 5.11% and 0.87% | 0.83% and -2.39% |
| CS(=O)(=O)CCNCc1ccc(-c2ccc3ncnc(Nc4ccc(OCc5ccccc5)cc4)c3c2)o1 | 0.74% | 0.79% | 1.6% | 1.45% | 1.42% | 4.11% | 9.04% | 3.65% | 6.41% | 3.64% | 3.03% | 3.31% | 4.28% | 5.73% | 2.17% | 4.49% | 1.55% | 2.67% | 3.35% | 2.72% |
